From article PMC4336329 (PLoS ONE, 2015)
In all, about 310,000 compounds went through this assay and about 14,000 (4.5%) showed an effect of 50% or more. The effect is printed as a negative number. The list comes from a sample in which strong results are over-represented; it also holds similar structures and randomly drawn compounds.

Each compound was assayed against human ether-à-go-go-related gene (hERG) potassium channel (human, UniProt Q12809) (assay: primary screen, population patch clamp on CHO cells stably expressing hERG; higher = less effect of the substance).
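Note: peak tail current of the secondary pulse compared with the same well before compound.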

human ether-à-go-go-related gene (hERG) potassium channel, sequence (Q12809 whole entry, looked up): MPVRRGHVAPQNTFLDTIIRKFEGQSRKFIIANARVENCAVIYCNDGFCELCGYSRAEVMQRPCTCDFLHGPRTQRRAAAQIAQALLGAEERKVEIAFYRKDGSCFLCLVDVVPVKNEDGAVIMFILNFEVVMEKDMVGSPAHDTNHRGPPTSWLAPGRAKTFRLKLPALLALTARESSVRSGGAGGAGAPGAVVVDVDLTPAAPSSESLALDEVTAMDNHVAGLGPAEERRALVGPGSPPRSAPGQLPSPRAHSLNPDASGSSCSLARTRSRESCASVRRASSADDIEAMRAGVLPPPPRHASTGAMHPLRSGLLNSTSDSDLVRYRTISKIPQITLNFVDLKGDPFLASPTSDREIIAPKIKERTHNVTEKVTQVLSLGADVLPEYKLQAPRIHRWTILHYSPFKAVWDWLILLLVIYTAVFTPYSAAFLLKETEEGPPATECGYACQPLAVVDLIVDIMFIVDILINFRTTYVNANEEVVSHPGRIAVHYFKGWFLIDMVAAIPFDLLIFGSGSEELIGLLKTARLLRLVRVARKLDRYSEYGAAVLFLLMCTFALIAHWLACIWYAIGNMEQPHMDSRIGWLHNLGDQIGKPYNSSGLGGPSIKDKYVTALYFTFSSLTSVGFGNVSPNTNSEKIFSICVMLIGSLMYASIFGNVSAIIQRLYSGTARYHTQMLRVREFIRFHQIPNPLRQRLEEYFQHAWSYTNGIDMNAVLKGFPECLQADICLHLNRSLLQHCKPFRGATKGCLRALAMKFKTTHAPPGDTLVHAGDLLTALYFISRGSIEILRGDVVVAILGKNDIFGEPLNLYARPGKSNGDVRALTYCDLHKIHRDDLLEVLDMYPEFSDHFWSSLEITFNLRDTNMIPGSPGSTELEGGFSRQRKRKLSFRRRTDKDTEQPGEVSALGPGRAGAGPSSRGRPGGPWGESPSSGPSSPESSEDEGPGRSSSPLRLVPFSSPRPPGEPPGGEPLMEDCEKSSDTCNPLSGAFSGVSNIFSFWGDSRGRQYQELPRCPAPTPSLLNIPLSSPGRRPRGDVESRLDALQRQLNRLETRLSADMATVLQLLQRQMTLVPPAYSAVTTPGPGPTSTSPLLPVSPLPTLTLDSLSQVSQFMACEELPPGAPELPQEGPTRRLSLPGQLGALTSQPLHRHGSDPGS

Row | SMILES | hERG current change (%, negative = inhibition) at 10uM [%]
1 | COc1ccc(CC(=O)N2CCN(c3ccccn3)CC2)cc1 | 7.79
2 | CCSC(=O)NC12CC3CC(CC(C3)C1)C2 | 6.27
3 | COc1ccc(NC(=O)Nc2ccccc2SC)cc1OC | 6.08
4 | Cc1ccc(-n2nc(C)c3c(C)c(CCC(=O)Nc4ccc(CN5CCCC5)cc4)c(C)nc32)cc1 | -60.2
5 | O=C(NCc1ccccc1CN1CCCC1)C1CCN(S(=O)(=O)c2ccc(F)c(F)c2)CC1 | -59.1
6 | CC(C)CCNC(=O)CN(C(=O)CCC(=O)Nc1nccs1)c1ccc2c(c1)OCCO2 | -4.45
7 | Cc1cc(C)c(S(=O)(=O)c2ccccc2)c(=O)[nH]1 | 20.6
8 | COc1cccc(CC2(CO)CCCN(Cc3c(C)cc(C)cc3-n3cccn3)C2)c1 (stereo not drawn) | -84.4
9 | CC1CC(C)CN(S(=O)(=O)c2ccc3oc(=O)ccc3c2)C1 (stereo not drawn) | -59.5
10 | Nc1sc(-c2ccccc2)c(Cc2ccccc2)c1C(=O)O | -2.59
11 | CCn1ccnc1CN(C)Cc1nc(Cc2cccc(C(F)(F)F)c2)no1 | -60.8
12 | CCCCCC(=O)Nc1ccc(N2CCN(C(=O)CCC)CC2)cc1 | -32.8
13 | C=CCn1c(SC(C)C#N)nc2sc(CC)cc2c1=O (stereo not drawn) | -41.2
14 | COc1ccc2ncc(S(=O)(=O)c3ccccc3)c(N3CCN(c4ccccc4)CC3)c2c1 | -8.4
15 | COc1cccc2c1OCC(CN1CCN(CCC(C)C)C(CCO)C1)=C2 (stereo not drawn) | -3.37
16 | O=C(Nc1ccc(C(=O)O)cc1)/C(=C\c1ccc2c(c1)OCO2)NC(=O)c1ccc(Br)cc1 | 5.36
17 | N#Cc1nc(-c2ccc(F)cc2)oc1NCCCn1ccnc1 | -49.3
18 | CSc1nc2sc3c(c2c(=O)[nH]1)CC(C)(C)OC3 | 13.8
19 | Cn1c(NCc2ccco2)nc2c1c(=O)n(Cc1ccc(Cl)c(Cl)c1)c(=O)n2C | -15.6
20 | COc1ccc(N2CCN(C(=O)Nc3ccccc3Cl)CC2)cc1 | 4.49
21 | Cc1ccc(N2CCN(S(=O)(=O)c3nnc(NC(=O)c4ccco4)s3)CC2)cc1 | 15.6

Row | SMILES | hERG current change (%, negative = inhibition) at 10uM [%]
22 | COC(=O)N1C(=O)[C@](c2ccc(Cl)cc2)(C(C)C)N1C(=O)OC | 7.07
23 | CCCCN(C)CCCNC(=O)c1cn(CC)c2ccc(S(=O)(=O)N3CCOCC3)cc2c1=O | 10.3
24 | Cc1cccc(C(=O)N(NC(=O)Oc2ccccc2)C(C)(C)C)c1 | -13
25 | COc1ccc2cc(C(=O)C3CCCN(C(=O)Cc4c(C)noc4C)C3)ccc2c1 (stereo not drawn) | -68.5
26 | Cc1cc(C)cc(NC(=O)CN2CCC(NC(=O)c3cccc(F)c3)CC2)c1 | -39
27 | COCCCn1c(SCC(=O)Nc2oc(C)c3c(C)n[nH]c(=O)c23)nc2sc3c(c2c1=O)CCC3 | -49.7
28 | O=C(CN1CCN(C/C=C/c2ccccc2)CC1)Nc1ccccc1C(=O)NC1CC1 | -80.5
29 | CCCNC(=O)Cn1cccc1C(=O)c1ccccc1 | 14.7
30 | Clc1cccc(Cl)c1CSc1nnc(CN2CCOCC2)n1-c1ccccc1 | -28.9
31 | NC(=O)CC(NC(=O)Cc1ccc(Br)cc1)c1ccc(N2CCN(c3ccccn3)CC2)c([N+](=O)[O-])c1 (stereo not drawn) | 17.2
32 | O=C(COC(=O)/C=C/c1cccc(C(F)(F)F)c1)NCCN1C(=O)CSC1=O | -28.1
33 | CCSc1nnc(-c2cccnc2)n1Cc1ccco1 | -7.73
34 | O=C1OCCC1Sc1nc2cc(Cl)ccc2n1Cc1ccccc1 (stereo not drawn) | -63.9
35 | CC(=O)N1N=C(c2cccc([N+](=O)[O-])c2)OC1(C)CC(=O)Nc1ccccc1 (stereo not drawn) | -12
36 | Cc1ccc(CN2CCC(CNC(=O)C3CCCN(c4ncnc5c4nc4n5CCCCC4)C3)CC2)cc1 (stereo not drawn) | -45
37 | Cc1cccc(C(=O)O/N=C2\CCS(=O)(=O)c3sccc32)c1 | 1.16
38 | CN1CCN(CC(O)COCc2ccc3c(c2)OCO3)CC1.Cl (stereo not drawn) | 6.52
39 | COc1ccc(OC)c(S(=O)(=O)N2CCCC(C(=O)N3CCOCC3)C2)c1 (stereo not drawn) | 20.5
40 | O=C(COc1ccccc1Cl)N1CCN(c2ccc([N+](=O)[O-])c(N3CCOCC3)c2)CC1 | -25.7
41 | Cc1cccc(C)c1NC(=O)N1CCC(C(=O)c2ccc(F)cc2)CC1 | -22.6
42 | COCCn1c(SCc2nnc(-c3ccc(OC)c(OC)c3)o2)nnc1-c1ccncc1 | 1.42
